From PubChem BioAssay (Tox21)
Several values for one entry are separate records, joined by “and”; a condition that tells them apart may be missing. Equal values may be shown once. Records with an inconclusive call do not appear. Some structures have more than one record in an assay (separate samples or runs), and their calls can disagree. Activity calls are given as the source filed them. Unless noted, the call rests on the fitted dose curve; in most records, active means well fitted curve in the direction sought with a large enough effect in the repeat runs; inconclusive means weak or mixed curves; inactive means no such curve, though single readings can be large; an effect the other way counts as inactive or inconclusive.

How the values were obtained:
[1] = molecular target: Estrogen receptor beta (Homo sapiens) (UniProt Q92731); experiment: qHTS assay to identify small molecule agonists of the estrogen receptor beta (ER-beta) signaling pathway (AID 1259377; active means well fitted activation curve with a large enough effect in the signal ratio in the repeat runs, not every such curve was filed as active; the % refers to the signal ratio; further: potency means the concentration at half of the fitted maximal effect)
Outline: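 Agonist mode cell assay in GripTite HEK293T cells expressing an ER-beta fusion that drives beta-lactamase from an Upstream Activator Sequence; 16 hr compound exposure at 37C, then 2 h LiveBLAzer B/G FRET substrate at room temperature, fluorescence read-out.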

[2] = qHTS assay to identify small molecule agonists of the androgen receptor (AR) signaling pathway in the presence of an antagonist - cell viability counter screen (AID 1259379); further: nearly all actives have a fitted effect of over 25% in size; further: potency means the concentration at half of the fitted maximal effect;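 on activity change, negative = cytotoxicity: MDA-kb2 human breast cancer cells carrying an MMTV luciferase reporter; series mostly up to about 92 µM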
Outline: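 Viability counter screen: CellTiter-Fluor fluorescence, measured in the same wells as the luciferase read-out. MDA-kb2 cells, 3,000/well, with nilutamide at 3.0uM final and compounds at 15 concentrations, 16 hr at 37C, 0% CO2.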

[3] = qHTS assay to identify small molecule agonists of the estrogen receptor beta (ER-beta) signaling pathway - cell viability counter screen (AID 1259380); further: nearly all actives have a fitted effect of over 30% in size; further: potency means the concentration at half of the fitted maximal effect
Outline: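 Luminescence read-out (CellTiter-Glo, 30 min, room temp) taken in the same wells as the beta-lactamase reporter assay; ER-beta-UAS-bla HEK293T cells exposed to DMSO-dissolved compounds for 16 hr at 37C in 2% charcoal-stripped FBS medium.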

[4] = qHTS assay to identify small molecule antagonists of the estrogen receptor beta (ER-beta) signaling pathway - cell viability counter screen (AID 1259382); further: nearly all actives have a fitted effect of over 55% in size; further: potency means the concentration at half of the fitted maximal effect;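 on activity change, negative = cytotoxicity: HEK293T cells carrying ER-beta-UAS-bla reporter stimulated with estradiol; series mostly up to about 92 µM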
Outline: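 Luminescent ATP read-out (CellTiter-Glo, 30 min, RT) taken in the same wells as the bla reporter assay. HEK293T ER-beta-UAS-bla cells in 2% charcoal-stripped FBS were exposed to compounds with 1nM E2 for 16 hr at 37C.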

[5] = molecular target: Estrogen receptor (Homo sapiens) (UniProt P03372); experiment: qHTS assay to identify small molecule agonists of the estrogen receptor alpha (ER-alpha) signaling pathway in the presence of an antagonist (AID 1259383; calls by dose curve; further: top concentration of the series differs between compounds; nearly all actives have a fitted effect of over 15% in size)
Outline: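 Luciferase luminescence (ONE-Glo, 30min at room temperature) measured in VM7Luc4E2 cells after 22hr compound exposure at 15 concentrations, with 10.0nM ICI-182,780 final present; cells express endogenous ER-alpha and carry four EREs upstream of luciferase.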

[6] = molecular target: Thyrotropin receptor (Homo sapiens) (UniProt P16473); experiment: qHTS assay to identify small molecule antagonists of the thyroid stimulating hormone receptor (TSHR) signaling pathway (AID 1259385; calls by dose curve; further: nearly all actives have a fitted effect of over 20% in size)
Outline: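 Antagonist mode: compound-treated TSHR-expressing HEK293 cells were stimulated with 1.5 ng/mL TSH (final) in presence of Ro20-1724 for 30 min at RT. HTRF cAMP detection after 1 h; each compound tested at 15 concentrations, triplicate.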

[7] = qHTS assay to identify small molecule antagonists of the progesterone receptor (PR) signaling pathway - cell viability counter screen (AID 1346798); further: nearly all actives have a fitted effect of over 50% in size; further: potency means the concentration at half of the fitted maximal effect; on activity change, negative = cytotoxicity: series mostly up to about 92 µM
Outline: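 Counter screen for cytotoxicity: viability of PR-UAS-bla HEK293T cells was measured with CellTiter-Glo luminescence following 16 hr compound exposure in the presence of R5020.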

[8] = qHTS assay to identify small molecule antagonists of the TGF-beta/Smad signaling pathway - cell viability counter screen (AID 1346824); further: nearly all actives have a fitted effect of over 50% in size; further: potency means the concentration at half of the fitted maximal effect
Outline: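 Cytotoxicity counter-screen run in the same wells as the beta-lactamase Smad reporter read: CellTiter-Glo luminescence after 30 min at room temperature. HEK 293T SBE-bla cells had 5 hr compound exposure at 37 C with TGF-beta1 (0.25 ng/mL stock).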

[9] = qHTS assay to identify small molecule agonists of the TGF-beta/Smad signaling pathway - cell viability counter screen (AID 1346829); further: nearly all actives have a fitted effect of over 45% in size; further: potency means the concentration at half of the fitted maximal effect; on activity change, negative = cytotoxicity: top concentration of the series differs between compounds
Outline: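 SBE-bla HEK 293T cells plated overnight, compound exposure 5 hr at 37 C. Viability read in the same wells by CellTiter-Glo luminescence after 30 min at room temperature, following the beta-lactamase read.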

[10] = qHTS assay to identify small molecule agonists of the TGF-beta/Smad signaling pathway (AID 1346859; active means well fitted activation curve with a large enough effect in the signal ratio in the repeat runs, not every such curve was filed as active; the % refers to the signal ratio; further: series mostly up to about 77 µM)
Outline: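 Reporter line: HEK 293T with stably integrated SBE-controlled beta-lactamase. Compound exposure lasts 5 hr at 37 C and 5% CO2; substrate loading follows for 2 hr at room temperature, with emission read at 460 and 530 nm.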

[11] = Human pregnane X receptor (PXR) small molecule agonists, qHTS cell viability counter screen (AID 1346977); further: nearly all actives have a fitted effect of over 50% in size; further: potency means the concentration at half of the fitted maximal effect
Outline: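 Cytotoxicity counter screen run in the same wells as the PXR luciferase assay, using PXR-Luc HepG2 cells in charcoal-stripped serum medium. Viability: CellTiter-Fluor fluorescence after 24hr compound treatment.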

[12] = qHTS assay to identify small molecule agonists or antagonists of the thyroid stimulating hormone receptor (TSHR) signaling pathway - wild type cell line counter screen (AID 1259384; calls by dose curve)
Outline: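 Counter screen in untransfected Hek293: compounds (15-point titration, triplicate) plus phosphodiesterase inhibitor Ro20-1724 added after 18 h plating; 30 min RT. Intracellular cAMP via competitive d2/cryptate immunoassay, 1 h incubation.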

[13] = molecular target: Progesterone receptor (Homo sapiens) (UniProt P06401); experiment: qHTS assay to identify small molecule agonists of the progesterone receptor (PR) signaling pathway (AID 1346784; calls by dose curve; further: nearly all actives have a fitted effect of over 30% in size)
Outline: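 Cells (PR-UAS-bla HEK 293T, GripTite) were plated in assay medium containing 2% charcoal-stripped FBS and incubated 6 hr. Test compounds in DMSO were added for 16 hr at 37C. FRET substrate was then loaded for 2 hr at room temperature before fluorescence reading.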

[14] = molecular target: Progesterone receptor (Homo sapiens) (UniProt P06401); experiment: qHTS assay to identify small molecule antagonists of the progesterone receptor (PR) signaling pathway (AID 1346795; active means well fitted inhibition curve with a large enough effect in the signal ratio in the repeat runs, not every such curve was filed as active; the % refers to the signal ratio; further: potency means the concentration at half of the fitted maximal effect)
Outline: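 Antagonist mode: compounds tested against 1 nM (final) promegestone stimulation in HEK293T cells expressing PR-UAS-bla reporter, 16 hr at 37C, 5% CO2; beta-lactamase activity detected via B/G FRET substrate after 2 hr at room temperature.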

[15] = molecular target: Androgen receptor (Homo sapiens) (UniProt P10275); experiment: qHTS assay to identify small molecule agonists of the androgen receptor (AR) signaling pathway in the presence of an antagonist (AID 1259381; calls by dose curve; further: nearly all actives have a fitted effect of over 15% in size)
Outline: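 Luciferase read-out (ONE-Glo, 30min room temperature) in MDA-kb2 MMTV-reporter cells; agonist mode run in presence of AR antagonist nilutamide, 3.0uM final. Compounds tested as 15-point series, 16hr exposure at 37C, 0% CO2.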

[16] = qHTS assay to identify small molecule agonists of the estrogen receptor alpha (ER-alpha) signaling pathway in the presence of an antagonist - cell viability counter screen (AID 1259386);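 further: cells exposed to compounds for 22 h at 37 °C before the viability read; nearly all actives have a fitted effect of over 30% in size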; further: potency means the concentration at half of the fitted maximal effect; on activity change, negative = cytotoxicity: series mostly up to about 92 µM
Outline: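 Read-out: CellTiter-Fluor fluorescence after 1hr reagent incubation, measured in the same wells as the luciferase readout. VM7Luc4E2 cells were exposed to 15 compound concentrations with 10.0nM ICI-182,780 for 22hr at 37C.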

[17] = qHTS assay to identify small molecule agonists of the progesterone receptor (PR) signaling pathway - cell viability counter screen (AID 1346799; calls by dose curve; further: nearly all actives have a fitted effect of over 45% in size; further: potency means the concentration at half of the fitted maximal effect)
Outline: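 Cells (PR-UAS-bla HEK293T) are plated at 3,000/well in 2% charcoal-stripped FBS medium, rested 6 hr, dosed and incubated 16 hr at 37C. CellTiter-Glo is then added and luminescence measured after 30 min at room temperature.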

[18] = molecular target: Thyrotropin-releasing hormone receptor (Homo sapiens) (UniProt P34981); experiment: qHTS assay to identify small molecule antagonists of the thyrotropin-releasing hormone receptor (TRHR) signaling pathway (AID 1346877; active means well fitted inhibition curve with a large enough effect in the repeat runs, not every such curve was filed as active; further: series mostly up to about 51 µM)
Outline: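 HEK293/TRHR cells, 18 h, 37 °C; Ca2+ dye 2 h; cpd 5 min RT; TRH 1 nM final; fluorescence read 3 min, 1 s intervals; 15 concs, triplicate.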

[19] = molecular target: Thyrotropin-releasing hormone receptor (Homo sapiens) (UniProt P34981); experiment: qHTS assay to identify small molecule agonists of the thyrotropin-releasing hormone receptor (TRHR) signaling pathway (AID 1346891; calls by dose curve;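 further: HEK293 cells expressing TRHR with calcium dye readout; series mostly up to about 58 µM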)
Outline: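 Cells: TRHR-Hek293, seeded and incubated 18 h. Dye loading: 2 h at 37 °C. Compound added from DMSO stock by pin tool. Read-out: kinetic calcium fluorescence over 3 min.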

[20] = molecular target: Estrogen receptor beta (Homo sapiens) (UniProt Q92731); experiment: qHTS assay to identify small molecule antagonists of the estrogen receptor beta (ER-beta) signaling pathway (AID 1259378; active means well fitted inhibition curve with a large enough effect in the signal ratio in the repeat runs, not every such curve was filed as active; the % refers to the signal ratio; further: potency means the concentration at half of the fitted maximal effect)
Outline: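 Antagonist mode: compounds added to beta-lactamase reporter HEK293T ER-beta-UAS cells stimulated with E2 (1nM final), 16 hr at 37C. LiveBLAzer B/G FRET substrate, 2 hours room temperature, fluorescence read-out.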
On the % scale 0 is the no-effect control and ±100 the full control effect.

Sequence of Thyrotropin receptor (Homo sapiens) (P16473 whole entry, looked up): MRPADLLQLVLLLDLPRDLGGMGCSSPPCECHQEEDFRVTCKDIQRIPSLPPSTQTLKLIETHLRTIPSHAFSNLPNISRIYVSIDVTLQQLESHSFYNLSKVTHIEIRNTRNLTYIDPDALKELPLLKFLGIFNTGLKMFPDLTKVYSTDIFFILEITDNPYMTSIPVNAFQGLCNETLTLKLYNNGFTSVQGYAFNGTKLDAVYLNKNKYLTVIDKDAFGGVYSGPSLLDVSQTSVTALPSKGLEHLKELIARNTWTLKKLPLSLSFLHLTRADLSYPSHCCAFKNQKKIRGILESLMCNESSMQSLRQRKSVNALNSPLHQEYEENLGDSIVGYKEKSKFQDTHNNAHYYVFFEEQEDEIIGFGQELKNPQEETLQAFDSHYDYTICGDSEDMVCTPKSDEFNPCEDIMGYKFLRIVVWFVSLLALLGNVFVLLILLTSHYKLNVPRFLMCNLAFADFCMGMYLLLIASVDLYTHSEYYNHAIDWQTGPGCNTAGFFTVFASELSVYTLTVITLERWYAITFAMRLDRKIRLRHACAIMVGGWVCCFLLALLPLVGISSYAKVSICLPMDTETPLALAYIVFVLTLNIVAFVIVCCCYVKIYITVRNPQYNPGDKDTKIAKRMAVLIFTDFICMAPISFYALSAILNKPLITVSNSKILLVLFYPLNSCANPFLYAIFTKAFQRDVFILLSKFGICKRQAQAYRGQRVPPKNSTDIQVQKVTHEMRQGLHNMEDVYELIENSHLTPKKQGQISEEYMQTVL
Sequence of Estrogen receptor beta (Homo sapiens) (Q92731 whole entry, looked up, the tested form may be a part): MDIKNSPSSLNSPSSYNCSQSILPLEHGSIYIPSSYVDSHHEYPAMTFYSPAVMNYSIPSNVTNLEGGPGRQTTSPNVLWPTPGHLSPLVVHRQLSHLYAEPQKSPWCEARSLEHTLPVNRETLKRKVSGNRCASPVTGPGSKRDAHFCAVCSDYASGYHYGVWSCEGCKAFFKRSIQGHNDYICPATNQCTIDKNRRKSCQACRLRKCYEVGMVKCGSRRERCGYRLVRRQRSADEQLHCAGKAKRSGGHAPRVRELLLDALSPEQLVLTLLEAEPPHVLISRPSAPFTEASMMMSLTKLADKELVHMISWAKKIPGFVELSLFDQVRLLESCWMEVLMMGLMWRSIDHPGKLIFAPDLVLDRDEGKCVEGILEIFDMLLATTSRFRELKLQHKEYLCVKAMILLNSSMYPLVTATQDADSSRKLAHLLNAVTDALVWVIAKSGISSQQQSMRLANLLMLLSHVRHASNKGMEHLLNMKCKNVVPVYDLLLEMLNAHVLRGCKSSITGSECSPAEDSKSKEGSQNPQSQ
Sequence of Progesterone receptor (Homo sapiens) (P06401 whole entry, looked up): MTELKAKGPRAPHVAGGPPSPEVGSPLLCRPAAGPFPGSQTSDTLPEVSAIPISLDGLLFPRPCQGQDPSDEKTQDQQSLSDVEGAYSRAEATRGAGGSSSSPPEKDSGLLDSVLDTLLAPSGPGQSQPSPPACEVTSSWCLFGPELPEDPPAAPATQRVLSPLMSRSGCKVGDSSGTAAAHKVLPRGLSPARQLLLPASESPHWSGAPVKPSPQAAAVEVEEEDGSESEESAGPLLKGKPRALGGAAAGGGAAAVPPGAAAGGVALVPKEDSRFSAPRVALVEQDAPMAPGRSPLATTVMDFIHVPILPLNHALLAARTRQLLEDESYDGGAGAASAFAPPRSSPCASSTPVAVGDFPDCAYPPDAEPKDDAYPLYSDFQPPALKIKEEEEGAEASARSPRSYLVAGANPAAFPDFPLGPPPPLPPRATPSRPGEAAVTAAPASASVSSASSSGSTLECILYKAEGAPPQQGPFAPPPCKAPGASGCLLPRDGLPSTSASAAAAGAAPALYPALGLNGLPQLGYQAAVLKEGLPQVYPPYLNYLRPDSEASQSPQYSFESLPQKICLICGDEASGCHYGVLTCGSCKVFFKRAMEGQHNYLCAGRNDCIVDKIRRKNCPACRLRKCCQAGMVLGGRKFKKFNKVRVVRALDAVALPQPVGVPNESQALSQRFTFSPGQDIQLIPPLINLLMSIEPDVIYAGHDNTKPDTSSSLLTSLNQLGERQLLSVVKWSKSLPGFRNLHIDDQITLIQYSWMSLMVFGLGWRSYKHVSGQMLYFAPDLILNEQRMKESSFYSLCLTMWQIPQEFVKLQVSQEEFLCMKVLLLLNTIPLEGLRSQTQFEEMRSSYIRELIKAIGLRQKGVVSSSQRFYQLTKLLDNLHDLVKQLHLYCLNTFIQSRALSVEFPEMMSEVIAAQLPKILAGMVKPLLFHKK
Sequence of Androgen receptor (Homo sapiens) (P10275 whole entry, looked up): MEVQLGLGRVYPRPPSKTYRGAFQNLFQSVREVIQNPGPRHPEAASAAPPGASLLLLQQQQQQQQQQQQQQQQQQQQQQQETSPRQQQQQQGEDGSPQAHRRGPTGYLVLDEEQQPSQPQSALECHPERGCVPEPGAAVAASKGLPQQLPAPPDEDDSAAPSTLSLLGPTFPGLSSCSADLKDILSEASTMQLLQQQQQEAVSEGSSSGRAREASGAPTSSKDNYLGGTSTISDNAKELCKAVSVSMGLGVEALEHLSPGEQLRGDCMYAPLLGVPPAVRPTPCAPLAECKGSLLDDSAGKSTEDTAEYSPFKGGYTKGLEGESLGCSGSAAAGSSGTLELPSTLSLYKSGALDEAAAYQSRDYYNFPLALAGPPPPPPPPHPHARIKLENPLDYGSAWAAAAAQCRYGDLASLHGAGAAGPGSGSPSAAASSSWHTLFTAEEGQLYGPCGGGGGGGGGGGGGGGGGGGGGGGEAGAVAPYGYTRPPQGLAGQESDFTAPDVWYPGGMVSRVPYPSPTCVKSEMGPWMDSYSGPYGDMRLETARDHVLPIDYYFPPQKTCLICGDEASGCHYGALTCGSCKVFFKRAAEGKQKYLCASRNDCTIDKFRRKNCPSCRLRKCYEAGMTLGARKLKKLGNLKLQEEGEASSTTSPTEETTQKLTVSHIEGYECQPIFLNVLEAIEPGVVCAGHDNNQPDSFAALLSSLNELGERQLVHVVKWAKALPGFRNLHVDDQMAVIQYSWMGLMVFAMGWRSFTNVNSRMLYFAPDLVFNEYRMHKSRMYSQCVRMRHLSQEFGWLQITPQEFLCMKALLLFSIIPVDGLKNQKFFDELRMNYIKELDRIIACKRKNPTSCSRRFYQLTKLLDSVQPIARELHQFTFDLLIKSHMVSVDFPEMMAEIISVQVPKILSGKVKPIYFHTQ
Sequence of Thyrotropin-releasing hormone receptor (Homo sapiens) (P34981 whole entry, looked up): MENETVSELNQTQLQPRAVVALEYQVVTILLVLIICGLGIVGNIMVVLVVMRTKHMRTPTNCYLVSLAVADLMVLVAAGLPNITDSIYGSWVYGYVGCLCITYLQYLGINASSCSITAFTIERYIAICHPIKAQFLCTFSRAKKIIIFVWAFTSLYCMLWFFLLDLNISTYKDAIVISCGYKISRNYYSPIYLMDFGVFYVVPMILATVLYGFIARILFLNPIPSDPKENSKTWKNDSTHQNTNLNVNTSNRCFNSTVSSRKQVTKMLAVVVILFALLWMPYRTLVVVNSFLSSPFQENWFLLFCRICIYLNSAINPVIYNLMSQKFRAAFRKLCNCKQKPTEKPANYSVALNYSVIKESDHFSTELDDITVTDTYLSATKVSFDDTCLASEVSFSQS
Sequence of Estrogen receptor (Homo sapiens) (P03372 whole entry, looked up): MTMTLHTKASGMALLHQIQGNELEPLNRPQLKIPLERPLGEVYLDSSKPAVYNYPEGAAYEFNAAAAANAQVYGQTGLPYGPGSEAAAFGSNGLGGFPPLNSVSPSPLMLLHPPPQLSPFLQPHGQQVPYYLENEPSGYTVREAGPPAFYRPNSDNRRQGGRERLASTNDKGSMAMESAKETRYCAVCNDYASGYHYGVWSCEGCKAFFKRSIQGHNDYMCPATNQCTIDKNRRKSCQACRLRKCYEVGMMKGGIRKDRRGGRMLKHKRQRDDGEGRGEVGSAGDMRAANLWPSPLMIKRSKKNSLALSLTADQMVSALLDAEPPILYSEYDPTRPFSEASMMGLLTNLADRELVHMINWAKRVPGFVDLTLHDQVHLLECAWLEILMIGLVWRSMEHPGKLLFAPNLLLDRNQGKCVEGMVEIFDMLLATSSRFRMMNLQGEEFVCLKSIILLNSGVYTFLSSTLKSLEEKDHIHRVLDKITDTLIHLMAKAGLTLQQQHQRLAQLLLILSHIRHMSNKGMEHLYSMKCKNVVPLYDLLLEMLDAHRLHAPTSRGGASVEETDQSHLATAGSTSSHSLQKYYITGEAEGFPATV

O=C1c2c(O)ccc([N+](=O)[O-])c2C(=O)c2c([N+](=O)[O-])ccc(O)c21
inactive: Potency [1] | Potency [5] | Potency [6] | Potency [10]
active: Potency [2] 27.1 µM | Potency [3] 15.2 µM | Potency [4] 17.1 µM | Potency [7] 24.1 µM | Potency [8] 48.5 µM | Potency [9] 48.5 µM | Potency [11] 13.6 µM

CC(=O)Oc1ccc(C2(c3ccc(OC(C)=O)cc3)C(=O)Nc3ccccc32)cc1
inactive: Potency [1] | Potency [3] | Potency [4] | Potency [5] | outcome [12] | outcome [13] | Potency [14] | Potency [8] | Potency [9] | Potency [10]

CN1CCN(C2Cc3ccccc3Sc3ccc(Cl)cc32)CC1 (centres undefined)
active: Potency [3] 21.1 µM | Potency [4] 18.8 µM | Potency [14] 26.6 µM | Potency [7] 29.8 µM | Potency [17] 29.8 µM | Potency [11] 26.6 µM
inactive: Potency [1] | Potency [15] | Potency [5] | outcome [12] | Potency [16] | Potency [10] | Potency [18] | Potency [19]

O[C@@H](c1cc(C(F)(F)F)nc2c(C(F)(F)F)cccc12)[C@H]1CCCCN1
inactive: Potency [1] | Potency [5] | outcome [12] | Potency [16] | Potency [10] | Potency [18]
active: Potency [3] 21.1 µM | Potency [4] 16.8 µM | Potency [14] 23.7 µM | Potency [7] 26.6 µM

COc1ccc2sc(C(=O)Nc3nnn[nH]3)c(OC(C)C)c2c1
inactive: Potency [1] | Potency [5] | outcome [12] | Potency [6] | outcome [13] | Potency [7] | Potency [8]
active: Potency [3] 6.83 µM | Potency [14] 54.3 µM | Potency [11] 24.2 µM

CCCCCCCCCCCCOC(=O)c1cc(O)c(O)c(O)c1
inactive: Potency [1] | Potency [5] | outcome [12] | Potency [10]
active: Potency [2] 68.3 µM and 61.1 µM | Potency [3] 34.2 µM and 68.6 µM | Potency [4] 68.3 µM and 68.6 µM | Potency [16] 60.9 µM | Potency [7] 54.2 µM | Potency [17] 60.9 µM | Potency [11] 60.9 µM and 61.1 µM
61.4 µM (active) and inactive: Potency [9]

CC1(C)COCN1
inactive: Potency [1] | Potency [2] | Potency [3] | Potency [15] | Potency [4] | outcome [12] | Potency [6] | Potency [16] | outcome [13] | Potency [14] | Potency [7] | Potency [17] | Potency [8] | Potency [9] | Potency [10] | Potency [18] | Potency [19] | Potency [11]

Oc1ccc(-c2ccc(O)cc2)cc1
inactive: Potency [2] | Potency [4] | outcome [12] | Potency [6] | Potency [16] | Potency [7] | Potency [17] | Potency [10] | Potency [18] | Potency [19]
active: Potency [1] 2.75 µM

COc1cc(C(C)C)c2c(c1)S(=O)(=O)N(COc1cc(=O)n3cccc(OCCN4CCCCC4)c3n1)C2=O
inactive: activity change, negative = cytotoxicity [2] 0.166% [at 19 µM] | activity change, negative = cytotoxicity [3] -6.94% [at 19 µM] | activation [15] -1.84% [at 19 µM] | activity change, negative = cytotoxicity [4] -17.6% [at 19 µM] | activation [5] -2.57% [at 19 µM] | cAMP activity change [12] 5.85% [at 18.9 µM] | activity change, negative = inhibition [6] -0.822% [at 19 µM] | activity change, negative = cytotoxicity [16] 4.42% [at 19 µM] | activation [13] 8.35% [at 19 µM] | activity change, negative = cytotoxicity [17] 20.1% [at 19 µM] | viability change, negative = cytotoxic [8] 14.4% [at 15.8 µM] | activity change, negative = cytotoxicity [9] 15.8% [at 15.8 µM] | activation [10] -2.24% [at 15.8 µM] | activity, negative = inhibition [18] 0.273% [at 10.5 µM] | activation [19] -1.34% [at 11.8 µM]

O=C(O)c1cccc(Cl)n1
inactive: Potency [2] | Potency [3] | Potency [15] | Potency [4] | Potency [5] | outcome [12] | Potency [6] | Potency [16] | outcome [13] | Potency [14] | Potency [7] | Potency [17] | Potency [8] | Potency [10] | Potency [18] | Potency [19] | Potency [11]

O=C1OC(=O)c2ccc3c4c(ccc1c24)C(=O)OC3=O
inactive: Potency [20] | Potency [2] | Potency [3] | Potency [4] | Potency [5] | outcome [12] | Potency [6] | Potency [16] | outcome [13] | Potency [14] | Potency [7] | Potency [8] | Potency [9] | Potency [10] | Potency [18] | Potency [19]

CCCCN(C)C
inactive: Potency [2] | Potency [3] | Potency [15] | Potency [4] | Potency [5] | outcome [12] | Potency [6] | Potency [16] | outcome [13] | Potency [14] | Potency [7] | Potency [17] | Potency [8] | Potency [9] | Potency [10] | Potency [19] | Potency [11]

Oc1ccc(-c2ccccc2)c(Cl)c1
inactive: Potency [2] | Potency [4] | Potency [5] | outcome [12] | Potency [6] | Potency [16] | outcome [13] | Potency [7] | Potency [8] | Potency [9] | Potency [10] | Potency [18] | Potency [19] | Potency [11]
active: Potency [20] 21.7 µM | Potency [3] 27.3 µM

CCCCCCCC(OC)OC
inactive: Potency [2] | Potency [3] | Potency [15] | Potency [4] | Potency [5] | outcome [12] | Potency [6] | Potency [16] | outcome [13] | Potency [14] | Potency [7] | Potency [17] | Potency [8] | Potency [9] | Potency [10] | Potency [18] | Potency [19]
